{"source": "ChEMBL document CHEMBL3988442", "about": "“University of Dundee, Small-Polar-MMV Screening Library” (2021)", "note": "The whole screen tested about 48,000 compounds, of which about 13,000 (27%) showed an effect of 50% or more. This is one part of the list.", "data": [{"test_system": "Wolbachia pipientis", "assay": "Anti-Wolbachia Cell-Based Screen", "assay_type": "functional", "design": "scale not given: in the data most compounds retested in dose-response had high values", "details": "5 µM", "units": {"Percent Effect": "%"}, "values": [{"smiles": "CCC(=O)N1CC[C@@H](c2ccc3ccccc3c2)[C@H](O)C1", "Percent Effect": -8.5}, {"smiles": "CC(C)CN1C(=O)C2(CCN(Cc3nccs3)C2)c2ccccc21.O=C(O)C(F)(F)F", "note": "(centres undefined)", "Percent Effect": 21.56}, {"smiles": "COc1ccc(CNC2CCCc3nc(N(C)C)ncc32)c(OC)c1", "note": "(centres undefined)", "Percent Effect": 113.1}, {"smiles": "CCCn1nc2c(cc1=O)CN(CCCN1CCCC1=O)CC2", "Percent Effect": -4.188}, {"smiles": "Cc1nnc2n1CCN(CCC(=O)Nc1sccc1C#N)C2", "Percent Effect": 5.791}, {"smiles": "CC(=O)c1c(C)nn(CC(=O)Nc2ccc(F)cc2)c1C", "Percent Effect": 6.274}, {"smiles": "CC(=O)NCCc1ccc(C(=O)N2CCCC2c2cnn(C)c2)cc1", "note": "(centres undefined)", "Percent Effect": 2.733}, {"smiles": "C[C@@H]1CN(C(=O)CCc2nncn2C)CC[C@@]1(O)C1CCC1", "Percent Effect": -5.246}, {"smiles": "Fc1cccnc1N1CCC(NCc2cccc3cn[nH]c23)C1", "note": "(centres undefined)", "Percent Effect": 4.996}, {"smiles": "O=C(C(O)c1ccccc1Cl)N1CCCN(Cc2cccnc2)CC1", "note": "(centres undefined)", "Percent Effect": -0.1768}, {"smiles": "O=C(NCCNS(=O)(=O)c1ccc2c(c1)CCC2)c1ccccc1", "Percent Effect": 4.416}, {"smiles": "c1ccc(COCC2CNCc3nccn3C2)nc1", "note": "(centres undefined)", "Percent Effect": -7.438}, {"smiles": "COc1cccc(CCC(=O)N2CCC[C@@H](N)[C@@H]2c2ccccc2F)c1.Cl", "Percent Effect": 156.6}, {"smiles": "Cc1ccc(N2CCO[C@@H]3CN(Cc4cccc(C)n4)CC[C@@H]3C2)nn1", "Percent Effect": 0.9995}, {"smiles": "c1ccc(OCc2noc(CN3CCN(C4CCCC4)CC3)n2)cc1", "Percent Effect": 4.136}, {"smiles": "Oc1cc(CC2COCCN(CC3(O)CCOCC3)C2)ncn1", "note": "(centres undefined)", "Percent Effect": 130}, {"smiles": "CCC(C)(NCC(=O)Nc1ccccc1)c1nc(C)cs1", "note": "(centres undefined)", "Percent Effect": -1.246}, {"smiles": "Cc1nc([C@@H]2C[C@@H]3CCN(Cc4cnn(C)c4)C[C@H]3O2)sc1C", "Percent Effect": -0.8686}, {"smiles": "Cc1ccc(CC(=O)N2CCCCC2Cn2cccn2)cn1", "note": "(centres undefined)", "Percent Effect": 89.03}, {"smiles": "COCCNC(=O)CN1CCN(c2nc3cc(C)ccc3o2)CC1", "Percent Effect": -13.48}, {"smiles": "CCn1ccc2cc(NC(=O)CC3CCCO3)ccc21", "note": "(centres undefined)", "Percent Effect": 3.531}, {"smiles": "O=S(=O)(CCN1CCOC(Cn2cccn2)C1)C(F)(F)F", "note": "(centres undefined)", "Percent Effect": 8.008}, {"smiles": "O=C(NC[C@H]1CCCN1)c1cc(COc2cccc(C(F)(F)F)c2)[nH]n1", "Percent Effect": -12.79}, {"smiles": "CC1CCCN(CCNC(=O)c2ccn(-c3ccccc3)n2)C1", "note": "(centres undefined)", "Percent Effect": -2.104}, {"smiles": "NC(=O)c1c(NC(=O)CCC(=O)O)sc2c1CCc1ccccc1-2", "Percent Effect": 188.5}, {"smiles": "Cc1nc(C)n(CC2CCCCN2CCCS(C)(=O)=O)n1", "note": "(centres undefined)", "Percent Effect": 12.99}, {"smiles": "CC1(C)CCN(S(=O)(=O)N2CCCC(c3cccc(C(=O)O)c3)C2)CC1", "note": "(centres undefined)", "Percent Effect": 0.9326}, {"smiles": "CN(C)C(=O)CS(=O)(=O)Cc1cc(Cl)c2c(c1)OCCO2", "Percent Effect": 128.9}, {"smiles": "CCNC(=O)CN1CCN(c2cc(C)nc(-c3ccncc3)n2)CC1", "Percent Effect": 108.7}, {"smiles": "CN1CCCN(C[C@@H]2CN(C(=O)CCC3CCCC3)C[C@@H]2CO)CC1", "Percent Effect": 0.9084}, {"smiles": "C=C(C)COc1cccc(CNC(COC)c2ccnn2C)c1", "note": "(centres undefined)", "Percent Effect": 4.309}, {"smiles": "CC(C)(C)C(O)CN1CCN(CC(=O)NC(C2CC2)C2CC2)CC1", "note": "(centres undefined)", "Percent Effect": 12.33}, {"smiles": "Cc1nc(C)c(CC(=O)N2CCC(Oc3ccccc3)CC2)c(=O)[nH]1", "Percent Effect": 3.027}, {"smiles": "COc1ccc(C(=O)N2C[C@@H](O)[C@H](NCc3ncccc3C)C2)cc1", "Percent Effect": 82.18}, {"smiles": "Cc1nc(CN(C)C2CCN(Cc3ccc4c(c3)OCCO4)C2)no1", "note": "(centres undefined)", "Percent Effect": -0.871}, {"smiles": "COCCNC(=O)C[C@@H]1COC[C@H]2CN(CC3CCOCC3)C[C@@H]12.O=C(O)C(F)(F)F", "Percent Effect": 95.67}, {"smiles": "COC(=O)CN(C(=O)c1ccoc1)c1cccc(F)c1", "Percent Effect": 2.098}, {"smiles": "CNS(=O)(=O)c1ccc(CNC(=O)c2ccccn2)cc1", "Percent Effect": 0.2857}, {"smiles": "Cc1nsc(N2CCN(C(=O)Nc3cccc(F)c3)CC2)n1", "Percent Effect": -8.293}, {"smiles": "Cc1cc(C)n2nc(CC(=O)N[C@H]3C[C@H]4CN(C)CCN4C3)nc2n1", "Percent Effect": -5.28}, {"smiles": "Cc1csc2ncc(-c3ccnc(N4CCCC4)n3)c(=O)n12", "Percent Effect": 95.07}, {"smiles": "COc1cccc(-c2noc(-c3ccc(NCC(C)C)nc3)n2)c1OC", "Percent Effect": -21.63}, {"smiles": "CNc1cc2c(nn1)CCN(C(=O)c1cccc3c1OCO3)C2", "Percent Effect": -1.864}, {"smiles": "CC(=O)N1CCc2c(nc(-c3ccncc3)nc2N(C)CC(O)CO)C1", "note": "(centres undefined)", "Percent Effect": 4.037}, {"smiles": "COc1cccc(C(=O)N2CCN(CC(O)c3ccccc3)CC2)c1", "note": "(centres undefined)", "Percent Effect": 2.631}, {"smiles": "NCC1Cn2nnc(-c3cccc(F)c3)c2CO1", "note": "(centres undefined)", "Percent Effect": -2.933}, {"smiles": "CCO[C@@H]1CC[C@H]2[C@H]1OCCN2C(=O)CC1=CCCCC1", "Percent Effect": 124.5}, {"smiles": "CCNc1ncc(C(=O)NC2CCSC2)cn1", "note": "(centres undefined)", "Percent Effect": 5.956}, {"smiles": "CCN1CCCCC1C(=O)N1CCc2onc(-c3ccc(Cl)cc3)c2C1", "note": "(centres undefined)", "Percent Effect": 6.805}, {"smiles": "CC(C)CNC(=O)c1cc2c(s1)CCN2S(C)(=O)=O", "Percent Effect": 101.5}, {"smiles": "Cc1nc(CCCNC(=O)Nc2cc(F)cc(F)c2)n[nH]1", "Percent Effect": 105.8}, {"smiles": "Cc1ncc2c(n1)CN(CC(=O)N1CCc3sccc3C1)CC2", "Percent Effect": -8.865}, {"smiles": "CNC(=O)CN1CCO[C@H]2CN(CC3CCOC3)C[C@H]21.O=C(O)C(F)(F)F.O=C(O)C(F)(F)F", "note": "(some centres undefined)", "Percent Effect": 19.99}, {"smiles": "CN(C)Cc1noc2c1CN(Cc1ccc[nH]1)CC2", "Percent Effect": 98.7}, {"smiles": "Cc1nn(C)c(Cl)c1C1CCCN1c1ncnc2[nH]ccc12", "note": "(centres undefined)", "Percent Effect": -15.05}, {"smiles": "COCCc1noc(CN2CCN(CC(O)c3ccccc3)CC2)n1", "note": "(centres undefined)", "Percent Effect": 5.305}, {"smiles": "CC(NC(=O)Nc1cccnc1N1CCOCC1)c1ccccn1", "note": "(centres undefined)", "Percent Effect": -6.169}, {"smiles": "CCc1nc(CN(C)C2CCCN(c3cccnn3)C2)no1", "note": "(centres undefined)", "Percent Effect": 81.94}, {"smiles": "CS(=O)(=O)Cc1ccc(Cl)cc1NCc1ccccc1F", "Percent Effect": -2.816}, {"smiles": "CCc1ccc(CN2CCCC(CO)(CCOC)C2)cc1", "note": "(centres undefined)", "Percent Effect": -6.434}, {"smiles": "CC(C)NC(=O)NCC(Cc1ccc(F)cc1)C(N)=O", "note": "(centres undefined)", "Percent Effect": 96.65}, {"smiles": "Cc1nc(N2CCCC2)nc2c1CCN(Cc1ccco1)CC2.O=C(O)C(F)(F)F", "Percent Effect": -6.041}, {"smiles": "COc1ccc(F)cc1-n1cnc(CCNC(C)=O)c1", "Percent Effect": -9.257}, {"smiles": "O=C(NC1CCC1)[C@H]1C[C@@H]2CN(CC3CC3)C[C@H]1O2.O=C(O)C(F)(F)F", "Percent Effect": 120}, {"smiles": "CCc1ccc(S(=O)(=O)N2CC[C@@](O)(CCOC)[C@H](C)C2)cc1", "Percent Effect": -34.1}, {"smiles": "CC(=O)N1CCN(c2cc(C3CN(C)CCO3)nc(C)n2)CC1", "note": "(centres undefined)", "Percent Effect": -11.29}, {"smiles": "O=C(O)CC1COCCN1C(=O)C1(c2ccc(Cl)cc2)CCC1", "note": "(centres undefined)", "Percent Effect": 14.34}, {"smiles": "CC(C)c1cc2c(O)nc(CSCC(=O)NCc3ccccn3)nc2s1", "Percent Effect": -13.17}, {"smiles": "O=C(c1ccc2c(c1)COC2)N1CCCN(Cc2cscn2)CC1", "Percent Effect": 97.01}]}]}
